# Test results as given in PubChem BioAssay (NCATS).
# Inconclusive results are not listed. Where a call stands in place of a potency, no number is given. Calls of active or inactive are those of the source. Calls come from the whole dose curve; as a rule, active = well fitted curve in the direction sought with a large enough effect; inconclusive = small, poorly fitted or top-dose-only effect, or another doubt; inactive = no such curve, though single readings can be large; an effect the other way counts as inactive or inconclusive.
# Assays:
# [1] = molecular target: Tyrosine-protein kinase Yes (Homo sapiens) (UniProt P07947); experiment: qHTS for small molecule inhibitors of Yes1 kinase: Primary Screen (AID 686947); note: nearly all actives have a fitted effect of over 60% in size; note: potency is the fitted concentration of half-maximal effect
# In short: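 ADP-Glo luminescence reports ADP formed by 4 nM Yes1 phosphorylating poly(E4Y) (0.3 mg/mL) with 0.1 mM ATP for 60 min at room temperature, following 20 min compound preincubation; normalised between DMSO wells with and without enzyme.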
# [2] = qHTS for small molecule inhibitors of Yes1 kinase: Counter Assay (AID 686950);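 note: no kinase present so only ADP-Glo detection of a fixed ADP amount is tested; luminescence from ADP-Glo reporting ADP in a fixed ATP and ADP mixture; series mostly up to about 77 µM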
# In short: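 Measuring interference with ADP-Glo, the assay ran 60 min at room temperature on an ATP/ADP mix lacking enzyme. Values were normalized to ATP-plus-ADP (maximum) and ATP-only (minimum) DMSO controls.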
# [3] = molecular target: Arylsulfatase A (Homo sapiens) (UniProt P15289); experiment: qHTS screen for enhancers of Arylsulfatase A (ASA1): LOPAC Validation Assay (AID 720538)
# In short: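 Read-out: fluorescence at Ex=525/Em=598 nm after 1N NaOH final stop. Patient fibroblasts carrying ASA-I179S had 48h compound exposure, then 14h room-temperature pNCS hydrolysis (0.5mM final) in lysis buffer. Signal increase = enhanced activity.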
# Chain of Tyrosine-protein kinase Yes (Homo sapiens) (P07947 whole entry, looked up): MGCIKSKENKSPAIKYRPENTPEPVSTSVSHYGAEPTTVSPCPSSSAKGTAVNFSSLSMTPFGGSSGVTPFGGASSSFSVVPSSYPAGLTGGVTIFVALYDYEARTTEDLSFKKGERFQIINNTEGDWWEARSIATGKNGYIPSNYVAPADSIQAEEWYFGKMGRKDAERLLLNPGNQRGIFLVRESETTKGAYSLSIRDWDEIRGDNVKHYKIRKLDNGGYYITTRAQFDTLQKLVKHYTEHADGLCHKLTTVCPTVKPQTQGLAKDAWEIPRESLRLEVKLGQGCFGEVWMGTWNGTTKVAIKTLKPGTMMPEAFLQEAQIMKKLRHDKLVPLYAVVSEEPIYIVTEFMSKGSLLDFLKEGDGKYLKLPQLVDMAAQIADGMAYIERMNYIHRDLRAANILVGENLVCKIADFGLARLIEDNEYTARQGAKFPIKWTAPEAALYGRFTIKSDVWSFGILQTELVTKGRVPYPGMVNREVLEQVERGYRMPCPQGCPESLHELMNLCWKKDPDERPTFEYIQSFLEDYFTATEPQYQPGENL
# Chain of Arylsulfatase A (Homo sapiens) (P15289 whole entry, looked up): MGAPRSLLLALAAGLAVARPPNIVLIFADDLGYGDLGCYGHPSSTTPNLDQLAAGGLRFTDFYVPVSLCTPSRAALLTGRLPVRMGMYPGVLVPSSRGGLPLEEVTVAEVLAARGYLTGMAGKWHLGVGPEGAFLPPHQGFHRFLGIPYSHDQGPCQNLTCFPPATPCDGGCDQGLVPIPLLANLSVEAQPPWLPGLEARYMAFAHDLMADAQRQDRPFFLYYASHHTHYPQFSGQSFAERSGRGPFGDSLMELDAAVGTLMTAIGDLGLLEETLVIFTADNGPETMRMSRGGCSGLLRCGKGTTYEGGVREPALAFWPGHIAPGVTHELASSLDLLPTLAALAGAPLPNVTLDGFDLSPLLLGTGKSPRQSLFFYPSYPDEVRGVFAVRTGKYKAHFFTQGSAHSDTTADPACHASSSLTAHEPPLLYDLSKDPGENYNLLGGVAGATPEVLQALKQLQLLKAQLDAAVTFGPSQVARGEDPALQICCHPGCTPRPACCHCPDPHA
SMILES,Potency [1],outcome [2],outcome [3]
CCC[C@H](NC(=O)C(C#N)=Cc1cccc(Br)n1)c1ccccc1,inactive,inactive,
C[C@@H]1CN(CC(=O)Nc2ccc3c(c2)Cc2cccc(-c4cc(=O)cc(N5CCOCC5)o4)c2S3)C[C@H](C)O1,inactive,inactive,
CC1(C)OC2=C(C(=O)c3ccccc3C2=O)[C@H](NCc2ccccc2)[C@H]1O,inactive,inactive,
Cc1cccc(C=NNc2cc(N3CCOCC3)nc(OCCc3ccccn3)n2)c1,inactive,inactive,
O=C(C=Cc1c(C(=O)O)[nH]c2cc(Cl)cc(Cl)c12)Nc1ccccc1,inactive,inactive,
COc1cc2nccc(Oc3ccc(NC(=O)C4(C(=O)Nc5ccc(F)cc5)CC4)cc3)c2cc1OC,1090 nM (active),inactive,
O=C(c1ccc(Nc2nccc(-c3cc4ccccc4s3)n2)cc1)N1CCC(N2CCCC2)CC1,68.8 nM (active),inactive,
CN1CCC(CNc2ccc3ncc(-c4cccc(OC(F)(F)F)c4)n3n2)CC1,97.2 nM (active),inactive,
O=c1c2ccccc2nc2n1CCc1c-2[nH]c2ccccc12,,,inactive
